Bioassay records deposited in PubChem BioAssay by several laboratories.
Mdm2-MdmX inh – inhibitors of human Mdm2-MdmX association, primary screen, cell-based, luminescence, split luciferase, SaOS-2, uHTS; SaOS-2 split-luciferase Mdm2/MdmX complementation; inhibition, % at 8 µM; Protein Mdm4 (Homo sapiens) + E3 ubiquitin-protein ligase Mdm2 (Homo sapiens), …; 330,000 compounds, 3% hits; AID 485346, 2010;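 active = inhibition of at least 50% at 8 µM in the primary screen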
CSC inhib – cancer stem cell viability inhibitors, primary screen, luminescence; AID 2717, 2010; inhibition, % at 7.5 µM; cancer stem cell-like cells viability; 300,000 compounds, 1.1% hits; in the data active = inhibition above about 75%; tested in HMLE shEcad cells
aSyn UTR inh – MLPCN primary screen, SNCA 5' untranslated region | alpha-synuclein 5'UTR reporter, inhibitor activity | inhibition, % (tested at 7.5 µM) | 300,000 compounds, 0.82% hits; in the data active = inhibition above about 60%;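 note: H4 neuroglioblastoma cells stably carrying SNCA 5'UTR luciferase fusion; 0% = DMSO wells and 100% = positive control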
Gli-Sufu block – Gli-Sufu pathway antagonists, primary screen, luciferase luminescence, Sufu-KO-LIGHT cells, uHTS; Sufu-KO-LIGHT fibroblasts, Gli luciferase reporter luminescence; inhibition, % at 5 µM; 340,000 compounds, 0.74% hits;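 active = inhibition above about 55%, limit read from the data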;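 note: 0% = DMSO-treated cells and 100% = wells with medium but no cells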
697 NFkB inh – inhibitors of PMA/ionomycin-induced NF-kB reporter, 697 cells, primary screen, B-cell NF-kB inhibitor project, cell-based, luminescence, uHTS. inhibition, % at 4 µM. 330,000 compounds, 0.33% hits. 697 B-cell NF-kB luciferase reporter, 16 h; in the data active = inhibition above about 35%
Jurkat NFkB inh – inhibitors of induced NF-kB luciferase reporter, primary screen, TCR NF-kB activation inhibitor project, cell-based, luminescence, uHTS; 330,000 compounds, 0.53% hits; inhibition, % at 4 µM; AID 435003, 2010; Jurkat, PMA/ionomycin-induced NF-kB luciferase reporter; in the data active = inhibition above about 50%
Jurkat NFkB conf – PMA/ionomycin-induced NF-kB reporter inhibitors, Jurkat retest, confirmation, T-cell NF-kB inhibitor project, cell-based, luminescence, single concentration. inhibition, % at 4 µM. shares compounds with Jurkat NFkB inh. AID 435020, 2010. Jurkat NF-kB luciferase, 16 h. 2,700 compounds, 27% hits;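 active = inhibition reaching about 45% at 4 µM in either replicate, limit read from the data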;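 note: plate controls were PMA/ionomycin stimulated DMSO wells for no effect and unstimulated DMSO wells for full effect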
Numbers without * were called inactive; x = not tested or not shown. Shown are actives, neighbours in structure and some others; about 4.5% of the full set was active somewhere.

SMILES | Mdm2-MdmX inh | CSC inhib | aSyn UTR inh | Gli-Sufu block | 697 NFkB inh | Jurkat NFkB inh | Jurkat NFkB conf
COc1ccccc1-n1c(/C=C/c2ccc(O)cc2)nc2ccccc2c1=O | 35.5 | 1.8 | -12.0 | 11.2 | -168.0 | -190.7 | -81.2
CN(C)C(=S)SSC(=S)N(C)C | x | 4.4 | -37.5 | 68.0* | x | x | x
Cc1c(NS(=O)(=O)c2ccccc2)ccc([N+](=O)[O-])c1Cl | x | x | x | 29.0 | x | x | x
COc1cc2c(cc1O)[C@@H]1Cc3ccc(OC)c(O)c3CN1CC2 | 43.4 | 53.2 | x | -2.6 | 7.7 | 58.1* | 27.4
CCC1([N+](=O)[O-])COP(N)(=O)OC1 (centres undefined) | x | x | x | 6.8 | x | x | x
COC(=O)C1=C(C(=O)OC)C2OC1c1cc3ccccc3cc12 | x | x | x | 6.7 | x | x | x
CC12CCC3C(CCC4(O)CC(O)CCC34C=O)C1(O)CCC2C1=CC(=O)OC1 (centres undefined) | x | x | x | 3.6 | x | x | x
N=C1c2ccccc2CN1c1cccc([N+](=O)[O-])c1 | -3.6 | -12.1 | 0.8 | 2.6 | 1.6 | -9.5 | x
C/C=C(\C)C(=O)N[C@@H](c1ccccc1)[C@@H](O)C(=O)O[C@H]1C[C@@]2(O)[C@@H](OC(=O)c3ccccc3)C3[C@](C)(C(=O)[C@H](OC(C)=O)C(=C1C)C2(C)C)[C@H](O)C[C@H]1OC[C@@]31OC(C)=O (some centres undefined) | 40.0 | -10.8 | 109.7* | -19.1 | 1.6 | 72.0* | 72.9*
CCC(=Nc1ccc(OC)cc1OC)c1c(O)[nH]c(=O)[nH]c1=O | 22.4 | 10.5 | 28.4 | 2.9 | -17.0 | 0.1 | x
O=Cc1cn(Cc2ccc(F)cc2)c2ccccc12 | 16.1 | 2.8 | 70.7* | -2.9 | 7.8 | 17.5 | x
CC(=O)OC1C=CC2[C@H]3Cc4ccc(O)c5c4[C@@]2(CCN3C)C1O5 (some centres undefined) | 3.6 | x | x | 1.4 | 20.4 | -0.4 | x
COC(=O)[C@]12OC[C@]34C([C@@H](O)[C@@H]1O)[C@]1(C)CC(=O)C(O)=C(C)[C@@H]1C[C@H]3OC(=O)[C@H](O)[C@@H]24 (some centres undefined) | 34.9 | 10.3 | 16.1 | 33.3 | -30.0 | 65.8* | 86.3*
Nc1ccc(CCN2CCN(c3cccc(C(F)(F)F)c3)CC2)cc1 | 13.3 | 95.0* | 17.9 | 0.9 | -11.1 | 60.4* | 12.7
O=[N+]([O-])c1ccc(C[n+]2c(-c3ccccc3)cc(-c3ccccc3)cc2-c2ccccc2)cc1 | -8.0 | 18.4 | 38.2 | 28.2 | -92.3 | -1.3 | x
CC(C)c1ccccc1NC1=NCCCS1 | -16.4 | -8.2 | 4.6 | -13.7 | 8.3 | 4.0 | x
O=[N+]([O-])c1cc(-c2ccc([As](=O)(O)O)cc2)ccc1[As](=O)(O)O | x | 1.6 | -4.0 | x | x | x | x
O=c1[nH]c(=O)n(Cc2ccc(F)cc2)c(O)c1/C=N/Nc1ccccc1 | 22.4 | 78.8* | -10.2 | 2.7 | -5.4 | -4.9 | x
O=C(Nc1ccc(C(F)(F)F)cc1)c1cccn(Cc2ccc3c(c2)OC(F)(F)O3)c1=O | 21.6 | 90.1* | -17.6 | 4.8 | 0.2 | 54.1* | 46.4
CN1C(=O)C(C)(C2=CCCCC2)C(=O)NC1=S (centres undefined) | x | x | x | -4.8 | x | x | x
CC[C@@H]1C=CC=CC[C@H](C)[C@@H](O)[C@@H](C)C(=O)[C@H](C)[C@@H](O)[C@H](C)C(=O)[C@H](C)[C@@H](O)[C@H](C)C=CC(=O)O[C@H]2[C@@H](C)[C@@H](CC1)O[C@@]1(CC[C@@H](C)[C@@H](C[C@H](C)O)O1)[C@@H]2C | 36.4 | 6.1 | 35.8 | x | 17.3 | 53.0* | 34.7
COc1ccc(C[C@@H]2c3cc(O)c(OC)cc3CCN2C)cc1O | -35.6 | -0.9 | -5.4 | 3.6 | -5.7 | -8.0 | x
CC1CN1P(=O)(Oc1ccccc1)N1CC1C (centres undefined) | x | x | x | -3.4 | x | x | x
